Results on 40 compounds are retold here after PubChem BioAssay (NCATS).

Results filed as inconclusive are left out. Where a call stands in place of a potency, no number is given. Calls of active or inactive are those of the source. Calls come from the whole dose curve; as a rule, active = well fitted cell-killing curve with a large enough effect; inconclusive = small, poorly fitted or top-dose-only effect; inactive = flat fitted curve, though single readings scatter.
Potency is the fitted concentration of half-maximal effect.

A short description of this assay: qHTS of pediatric cancer cell lines to identify multiple opportunities for drug repurposing: Primary screen for Rh18 cells (AID 1347102). Note: nearly all actives have a fitted effect of over 65% in size. The conditions noted are these: Rh18 rhabdomyosarcoma viability, CellTiter-Glo luminescence, 48 h; series mostly up to 46 µM. From the text: Drug repurposing or repositioning has been offered as a strategy for drug development in oncology programs. This approach has special potential for childhood cancers and other rare or orphan diseases, where the expected return on new drug development has been a disincentive to pharmaceuticals.
In this project we exploit the poly-pharmacology of drugs to discover new indications via phenotypic screening of a panel of 19 well-characterized cell lines derived from solid tumors seen in children and adolescents. The goal is to identify approved drugs with previously unrecognized anticancer properties that has the potential to reveal new mechanisms and biological processes involved in carcinogenesis or drug resistance. We employed a titration-based paradigm (quantitative high-throughput screening or qHTS), where all compounds were tested at multiple concentrations for their effect on cell viability. Concentration-response curves (CRCs) were derived directly from the primary screen, and both potency and efficacy values were used to identify compounds with robust bioactivity profiles. We screened the NIH Chemical Genomics Center (NCGC) Pharmaceutical Collection (NPC) and Mechanism Interrogation Plate (MIPE) small molecule collections of approved and investigational compounds against these cell lines; and measured metabolically active cells after 48 hours of compound treatment as a proxy for cell viability.
Assay Submitter: Nathalia J. Martinez, National Center for Advancing Translational Sciences, National Institutes of Health, Rockville, MD, USA; email: natalia.martinez@nih.gov
[1] Shen, M et al. Quantitative high-throughput phenotypic screening of pediatric cancer cell lines identifies multiple opportunities for drug repurposing. Oncotarget 2017 Dec 19;9(4):4758-4772. PMID 29435139.
The cells were obtained from University of North Carolina (UNC), Pediatric Preclinical Testing Program (PPT), and Coriell Institute (CI).
qHTS cell viability assay:
Cells were assayed in growth media at a density of 500-1,000 cells/well. Five microliters of cells were dispensed into 1,536-well, white, solid-bottom, TC-treated plates (Greiner Bio One) using a multidrop dispenser and incubated at 37 degrees C, 5% CO2, under a humidified atmosphere for 5 hours. Twenty-three nanoliters of compounds and controls (neutral control DMSO or positive control bortezomib at final concentration of 2.3 µM) were subsequently transferred by Kalypsys pintool. For primary screens, the MIPE collection was tested at 11-point dilutions (final concentrations range from 0.78 nM to 46 µM) and the NPC collection at 8-point dilutions (final concentrations range from 0.59 nM to 46 µM). Compounds tested in follow-up screens were assayed at 11-point dilutions. Cells were incubated for 48 hours, followed by addition of 3 µL of CellTiter-Glo (Promega). After a 15 min incubation at room temperature, samples were analyzed for luminescence intensity using a ViewLux High-throughput CCD imager equipped with clear filters.
Background: Quantitative high-throughput screening tests each substance at several concentrations.
Consider `C[C@H]1COc2c(N3CCN(C)CC3)c(F)cc3c(=O)c(C(=O)O)cn1c23`, for which the Potency entry is “inactive”. Next, `CCOC(=O)[C@@H](N)Cc1ccc(-c2cc(O[C@H](c3ccc(Cl)cc3-n3ccc(C)n3)C(F)(F)F)nc(N)n2)cc1`: 23.5 µM (active); `C[C@H](CCC(=O)O)[C@H]1CC[C@H]2[C@@H]3[C@H](O)C[C@@H]4C[C@H](O)CC[C@]4(C)[C@@H]3CC[C@]12C`: “inactive”; `COc1cccc2c1C(=O)c1c(O)c3c(c(O)c1C2=O)C[C@@](O)(C(=O)CO)C[C@H]3O[C@H]1C[C@H](N)[C@H](O)[C@H](C)O1`: 0.662 µM (active). For `C=C1C(=CC=C2CCC[C@]3(C)[C@@H]([C@H](C)CCCC(C)(C)O)CC[C@@H]23)C[C@@H](O)C[C@@H]1O` the value was 5.26 µM (active); for `CC(=O)O[C@H]1C[C@@H]2CC[C@H]3[C@H]4C[C@H]([N+]5(C)CCCCC5)[C@@H](OC(C)=O)[C@@]4(C)CC[C@@H]3[C@@]2(C)C[C@H]1N1CCCCC1`, “inactive”. Next, `Nc1nc2c(c(=O)[nH]1)N(C=O)[C@H](CNc1ccc(C(=O)N[C@@H](CCC(=O)O)C(=O)O)cc1)CN2`: “inactive”; `COC1=C2C[C@@H](C)C[C@H](OC)[C@@H](O)[C@@H](C)C=C(C)[C@H](OC(N)=O)[C@@H](OC)C=CC=C(C)C(=O)NC(=CC1=O)C2=O`: 5.9 µM (active); `CC(=O)OC[C@@H]1O[C@@H](n2ccc(=O)[nH]c2=O)[C@H](OC(C)=O)[C@H]1OC(C)=O`: “inactive”.

For the compound `O=C(c1ccc(F)cc1)N1CCC[C@H](c2nc(-c3ccc(F)cc3)no2)C1`, the Potency entry is “inactive”.

As to `CN(C)c1ccc2cc(C(=O)N[C@@H](CCCN=C(N)CCl)C(=O)NCc3ccccc3)ccc2c1`, the Potency is 20.9 µM (active). Regarding `Cc1nc(NC(=O)N2CCC[C@@H]2C(N)=O)sc1-c1ccnc(C(C)(C)C(F)(F)F)c1`, the Potency was 3.72 µM (active). For `CCOC(=O)C1=C(C)NC(=S)NC1c1cccc(O)c1` (stereo not given) the value was “inactive”; for `CC(C=CC(=O)NO)=C[C@@H](C)C(=O)c1ccc(N(C)C)cc1`, 0.526 µM (active); for `CCOC(=O)[C@H](CCc1ccccc1)N[C@@H](C)C(=O)N1[C@@H](C(=O)O)C[C@H]2CCC[C@@H]21`, 16.6 µM (active). Next, `CC(=O)O[C@@]12CO[C@H]1C[C@H](O)[C@@]1(C)C(=O)[C@H](O)C3=C(C)[C@@H](OC(=O)C(O)[C@@H](NC(=O)OC(C)(C)C)c4ccccc4)C[C@@](O)([C@@H](OC(=O)c4ccccc4)[C@@H]21)C3(C)C` (stereo not given in full): “inactive”. With `CCNC(=O)c1cc2c(-c3cc(OCCN4CCCC4)c(Cl)cc3Cl)nc(N)nc2s1`, the Potency was 4.69 µM (active). Next, `CC(C)C[C@H](NC(=O)CNC(=O)c1cc(Cl)ccc1Cl)B1OC(=O)CC(CC(=O)O)(C(=O)O)O1` (stereo not given in full): 0.209 µM (active); `CC(C)(C)c1nc2c3cc[nH]c(=O)c3c3cc(F)ccc3c2[nH]1`: “inactive”; `FC(F)(F)c1ccc(Nc2nc3ccc(Oc4ccnc(-c5ncc(C(F)(F)F)[nH]5)c4)cc3[nH]2)cc1`: “inactive”. For `COc1cc(C[C@@H](CO)[C@H](CO)Cc2ccc(O)c(OC)c2)ccc1O` the value was 4.18 µM (active); for `CN(N=O)C(=O)N[C@H]1C(O)OC(CO)[C@@H](O)[C@H]1O` (stereo not given in full), “inactive”; for `Cc1cc(Nc2ncc3c(n2)N(C)C(=O)N(c2cc(NC(=O)c4cccc(C(F)(F)F)c4)ccc2C)C3)n(C)n1`, 0.59 µM (active). Next, `C[C@@H](Cc1cc2c(c(C(N)=O)c1)N(CCCO)CC2)NCCOc1ccccc1OCC(F)(F)F`: “inactive”; `C[C@H](O)[C@@H]1C(=O)N2C(C(=O)O)=C(S[C@@H]3CN[C@H](CNS(N)(=O)=O)C3)[C@@H](C)[C@@H]12`: “inactive”. In the case of `Nc1nc(=O)n([C@H]2CSC(CO)O2)cc1F` (stereo not given in full), the Potency entry is “inactive”.

For the compound `NC(=O)c1ncn([C@@H]2O[C@H](CO)[C@@H](O)[C@@H]2O)c1N`, the Potency result was “inactive”. For `CC(C)(O)[C@H]1CC[C@@](C)([C@H]2[C@@H](O)C[C@@]3(C)[C@@H]4C[C@H](O[C@@H]5O[C@H](CO)[C@@H](O)[C@H](O)[C@@H]5O)[C@H]5C(C)(C)[C@@H](O[C@@H]6OC[C@@H](O)[C@H](O)[C@@H]6O)CC[C@@]56C[C@@]46CC[C@]23C)O1` the value was “inactive”. For `CC(=O)C1=C(O)C=C2Oc3c(C(C)=O)c(O)c(C)c(O)c3C2(C)C1=O` (stereo not given) the value was “inactive”; for `CCCNC(=O)[C@H]1O[C@H]1C(=O)N[C@H](C(=O)N1CCC[C@@H]1C(=O)OC)C(C)CC` (stereo not given in full), 14.8 µM (active).

Consider `CC(=CC(=O)Nc1ccccc1C(=O)O)c1ccc2ccccc2c1`, for which the Potency result is “inactive”.

Turning to `C[N+]1(C)[C@@H]2C[C@@H](OC(=O)C(O)(c3cccs3)c3cccs3)C[C@H]1[C@@H]1O[C@@H]12`, the Potency result was “inactive”.

Take `O=C(NNC(=O)c1ccc(CNS(=O)(=O)c2ccc(F)c(Cl)c2)cc1)c1ccccc1`: the Potency entry is “inactive”. On to `O=C(O)C=Cc1ccc(Cn2ccnc2)cc1`, for which the Potency result is “inactive”.

Turning to `CC(O)(C#Cc1ccc2c(c1)N(c1nc(N)ncc1Cl)CC2)c1nccs1` (stereo not given), the Potency result was “inactive”. For `C[C@H](CCC(=O)O)[C@H]1CCC2C3C[C@H](O)[C@@H]4C[C@H](O)CC[C@]4(C)C3CC[C@@]21C` (stereo not given in full) the value was “inactive”; for `COc1cc([C@@H]2c3cc4c(cc3[C@H](O)[C@H]3COC(=O)[C@@H]23)OCO4)cc(OC)c1OC`, “inactive”. Next, `Cc1noc(-c2ccc(CSCCC(=O)O)cc2)c1NC(=O)OC(C)c1ccccc1Cl` (stereo not given): “inactive”.

Take `CCCCC(=O)O[C@]1(C(=O)CO)[C@@H](C)C[C@H]2[C@@H]3CCC4=CC(=O)C=C[C@]4(C)[C@@]3(F)[C@@H](O)C[C@@]21C`: the Potency result is “inactive”.

In the case of `CNC(=O)Nc1ccc(-c2nc(N3CC4CCC(C3)O4)c3cnn(C4CCC5(CC4)OCCO5)c3n2)cc1`, the Potency is 0.0935 µM (active).
